Bioassay records from PubChem.
Only some compounds are listed: those with a hit (about 10% of all), similar ones and a draw of the others.
CCT chaperon mod = modulators of cytosolic chaperonin (CCT/TRiC) activity | activity change, % (test concentration not listed), hits read low | purified chaperonin ATPase assay, HTRF ADP detection, 30 min | actives 0.3% (n = 360,000); in the data active = activity change below about -30%
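First, chaperonin was dispensed at 40 nM or 20 nM final depending on batch activity. Next, compounds were pinned at 76 uM and ATP added at 10 uM. After 30 min at 37 °C, ADP detection reagents ran 30 min at ambient temperature.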
PLK1 PBD inh = PLK1 (human) polo-box domain binding inhibition; actives 2.8% (n = 360,000); AID 720504; Potency, µM, most hits filed as inhibitors; P53350; Plk1 PBD binding of FITC phosphopeptide, fluorescence polarization; note: series mostly up to about 57 µM; nearly all actives have a fitted effect of over 65% in size
Mm-Cpn inhibitor = blocks the Methanococcus maripaludis chaperonin Mm-Cpn; purified Mm-Cpn ATPase, ADP Transcreener TR-FRET; Potency, µM (series often up to 76.9 µM), usual class: inhibitors; actives 0.031% (n = 330,000); note: nearly all actives have a fitted effect of over 80% in size
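ATPase turnover read by TR-FRET ADP competition (Eu cryptate antibody/ADP-d2, 665/590 nm): 10uM ATP final, 25nM Mm-CPN final, 30 min 37degC after 10-min compound preincubation, pH 7.4 Tris/KCl/MgCl2/DTT buffer.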
VDR inh = inhibitors of human vitamin D receptor | P11473 | VDR-SRC2-3 peptide fluorescence polarization, 2 h | Potency, µM, most hits filed as inhibitors | actives 0.93% (n = 400,000) | AID 504847
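Reagent solutions, kept cold and dark, are dispensed first; compounds are then pinned in at 23 nl, plates briefly spun, and incubated 2 h at ambient temperature. Inhibition of VDR–SRC2-3 peptide binding is read by fluorescence polarization.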
Sfp inh = blocks B. subtilis Sfp PPTase activity. Biochemical Sfp PPTase activity, qHTS. AID 1490. Q9F4F7. Potency, µM, usual class: inhibitors. actives 3.5% (n = 310,000);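 note: the enzyme is Sfp with the accession as filed and its product quenches rhodamine fluorescence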
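Fluorescence-quenching assay with 15 nM Sfp, 5 uM rhodamine-CoA and 12.5 uM BHQ-2-labelled ybbR peptide in pH 7.6 Hepes/MgCl2 buffer. Enzyme was pre-incubated with compound for 15 min at room temperature. Rate was taken from the 30-min fluorescence change (525/598 nm).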
G9a inh = G9a (human) methyltransferase inhibition; G9a H3K9 monomethylation, AlphaScreen, 2 h; Potency, µM (series often up to 102 µM), usual class: inhibitors; actives 8.8% (n = 350,000); Q96KQ7; note: nearly all actives have a fitted effect of over 75% in size
Target sequence (Q96KQ7 913-1193 limits assumed): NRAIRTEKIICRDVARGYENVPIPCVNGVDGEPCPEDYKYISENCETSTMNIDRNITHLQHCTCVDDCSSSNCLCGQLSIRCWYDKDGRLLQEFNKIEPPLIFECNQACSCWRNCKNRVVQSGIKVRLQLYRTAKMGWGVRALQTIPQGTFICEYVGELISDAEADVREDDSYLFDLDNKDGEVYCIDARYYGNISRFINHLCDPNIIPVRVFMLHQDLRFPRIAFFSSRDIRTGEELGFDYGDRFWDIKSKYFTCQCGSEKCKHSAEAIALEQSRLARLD
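AlphaScreen read-out: biotin-H3K9 peptide (500 nM) methylation by 20 nM enzyme with 20 uM SAM, 2 h at room temperature after 15 min compound preincubation; anti-monomethyl H3K9 antibody plus donor/acceptor beads, 10 min dark.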
Large screens that a line does not name were inactive; ! = a repeat was not active. Unless noted, calls come from the whole dose curve; as a rule, active = well fitted curve in the direction sought with a large enough effect; inconclusive = small, poorly fitted or top-dose-only effect, or another doubt; inactive = no such curve, though single readings can be large; an effect the other way counts as inactive or inconclusive.

CCc1ccc(CNC(=O)C2CCN(C(=O)N3CC(CC)Oc4ccc(C)cc43)CC2)cc1 (stereo not drawn)	none (no result: CCT chaperon mod, PLK1 PBD inh, Mm-Cpn inhibitor, Sfp inh)
Cc1cccnc1NC(=S)Nc1ccc(Br)cc1Cl	Sfp inh 20µM, G9a inh inconclusive
COC(=O)c1ccccc1NC(=O)c1sc(=S)n(C)c1N	PLK1 PBD inh 5.97µM, Mm-Cpn inhibitor inconclusive, Sfp inh 25.1µM, G9a inh 7.94µM
CSc1ccc(CCNC(=O)CCCn2c(=O)c3cccn3c3ccccc32)cc1	G9a inh 14.1µM (no result: CCT chaperon mod, PLK1 PBD inh, Mm-Cpn inhibitor, Sfp inh)
COc1cccc(NC(=O)CCc2c(C)nc3ncnn3c2C)c1	none (no result: CCT chaperon mod, PLK1 PBD inh, Mm-Cpn inhibitor, Sfp inh)
O=[N+]([O-])c1ccc(Oc2cc(NC3CCCCCCC3)c([N+](=O)[O-])cc2[N+](=O)[O-])cc1	G9a inh 39.8µM
CCC(C)NC(=O)c1ccc(Cn2c(=O)c3cccn3c3cccnc32)cc1 (stereo not drawn)	none (no result: CCT chaperon mod, PLK1 PBD inh, Mm-Cpn inhibitor, Sfp inh)
Cc1ccc(S(=O)(=O)N2CCN(c3nc(-c4cccs4)nc4c3ncn4COC(=O)C(C)(C)C)CC2)cc1	none (no result: CCT chaperon mod, PLK1 PBD inh, Mm-Cpn inhibitor, Sfp inh, G9a inh)
Nc1cc2c(cc1C(=O)c1ccc(Cl)cc1)OCCO2	G9a inh 45µM
Cc1cccnc1N(C(=O)Nc1ccccc1)C1=NCC(C)(C)S1	G9a inh 56µM
COC(=O)N1CCc2cc(OC)c(OC)cc2C1Cc1ccc(OC)cc1 (stereo not drawn)	none (no result: CCT chaperon mod, PLK1 PBD inh, Mm-Cpn inhibitor, VDR inh, G9a inh)
COc1cccc(CNC(=O)CCc2c(C)c3cc4c(C)coc4c(C)c3oc2=O)c1	none (no result: CCT chaperon mod, PLK1 PBD inh, Mm-Cpn inhibitor, Sfp inh)
Cc1ccc2onc(CC(=O)N3CCN(c4ccccc4)CC3)c2c1	none (no result: CCT chaperon mod, PLK1 PBD inh, Mm-Cpn inhibitor, Sfp inh)
N#Cc1nc(-c2ccc(OCc3ccc(Cl)cc3)cc2)oc1NCc1cccnc1	none
COc1cc2nc(N3CCN(C(=O)OCc4ccccc4)C(C(=O)NC(C)(C)C)C3)nc(N)c2cc1OC (stereo not drawn)	G9a inh 5.6µM! (no result: CCT chaperon mod, PLK1 PBD inh, Mm-Cpn inhibitor, Sfp inh)
CCCS(=O)(=O)c1ncc(Cl)c(C(=O)N2CCN(c3ccc(OC)cc3)CC2)n1	VDR inh inconclusive, G9a inh 11µM (no result: CCT chaperon mod, PLK1 PBD inh, Mm-Cpn inhibitor, Sfp inh)
COc1ccc(OC)c(C2C(C#N)=C(N)N(N(C)C)C3=C2C(=O)CCC3)c1 (stereo not drawn)	none
Cc1occc1C(=O)Nc1nn[nH]n1	G9a inh 45µM
N#CC(c1ccccc1)c1ccc2c(C(F)(F)F)cc(C(F)(F)F)nc2n1 (stereo not drawn)	G9a inh 10µM
O=C(CSc1nc(O)cc(=O)[nH]1)C1CC1	Sfp inh 71µM, G9a inh inconclusive
O=C(N/N=C/c1coc2ccc(Cl)cc2c1=O)c1cc(O)cc(O)c1	PLK1 PBD inh 27µM
CC(C)c1ccc(NC(=O)CSC2=Nc3ccccc3C3=NC(CC(=O)NC4CCCCC4)C(=O)N23)cc1 (stereo not drawn)	none (no result: CCT chaperon mod, PLK1 PBD inh, Mm-Cpn inhibitor, Sfp inh)
